Screening results deposited in PubChem BioAssay by Broad Institute.
aSyn 5UTR act = Activators working through SNCA 5'UTR binding (MLPCN). alpha-synuclein 5'UTR reporter, activators screen. activity score, % (tested at 7.5 µM), hits read low. hit rate 7.1% among 300,000. AID 1814; in the data active = activity score below about -60%
Each line names hits and unclear results; the compound was inactive in the other large screens. These entries were drawn from the full list.

CCc1ccc(NC(=O)C2(C)Cc3ccccc3C(=O)O2)cc1 (stereo not drawn)	aSyn 5UTR act -142
C=CCn1c(SCC(=O)c2[nH]c(C)c(C(=O)OCC)c2C)nc2scc(-c3ccc(OC)c(OC)c3)c2c1=O	none
COc1ccccc1NC(CC(=O)c1ccccc1)C(=O)OCC(=O)c1ccc(Br)cc1 (stereo not drawn)	aSyn 5UTR act -130
COc1ccccc1NC(=O)Nc1nnc(C(C)C)s1	aSyn 5UTR act -80.5
CCOc1ccc(C(=O)c2cccs2)cc1	aSyn 5UTR act -182
CCOC(=O)CSC1=C(C#N)C(C)C2=C(CCCC2=O)N1 (stereo not drawn)	aSyn 5UTR act -61.7
O=C(/C=C/c1ccc2c(c1)OCO2)c1ccccn1	aSyn 5UTR act -140
CCN(CC)c1ccc(C(=O)Nn2cnc3ccccc3c2=O)cc1	aSyn 5UTR act -92.4
Cc1ccccc1NC(=O)c1onc2c1CCCC2	aSyn 5UTR act -131
O=C(Nc1nc2ccccc2[nH]1)c1ccccc1[N+](=O)[O-]	aSyn 5UTR act -118
CCOc1ccc(NC(=O)Nc2ccccc2SC)cc1	aSyn 5UTR act -141.7
Fc1cc(Br)ccc1NC(=S)NCCc1ccccc1	aSyn 5UTR act -119
CCC(C)n1ncn(-c2ccc(N3CCN(c4ccc(O)cc4)CC3)cc2)c1=O (stereo not drawn)	none
Cc1nc(NC(=O)c2ccc(OCC(C)C)cc2)sc1Cc1ccc2c(c1)OCO2	aSyn 5UTR act -85
COc1ccc(/C=N/NC(=O)c2cnccn2)cc1O	aSyn 5UTR act -62.9
N/C(=N\OC(=O)c1cccc2ccccc12)c1ccccn1	none
CCOc1ccc(NC(=O)C2C3CC/C=C\CCC32)cc1 (stereo not drawn)	aSyn 5UTR act -86.6
COc1ccc(NC(=O)CSc2ccccn2)c([N+](=O)[O-])c1	aSyn 5UTR act -72
Cc1cccc(NC(=O)c2ccc3c(c2)OCCO3)n1	aSyn 5UTR act -84
COc1ccc(-c2cc3c(=O)n(CC(=O)NCCCN4CCC(Cc5ccccc5)CC4)ncn3n2)cc1	none
CCC(=O)NC(c1ccco1)c1cc(Cl)c2cccnc2c1O (stereo not drawn)	none
CC(C)CN1CCC(=O)N(CCSc2ccccc2)CC1	aSyn 5UTR act -107.3
O=C(/C=C/Nc1cccc(C(F)(F)F)c1)c1ccc(Oc2ncccn2)cc1	aSyn 5UTR act -94
O=C(COc1ccccc1)Nc1ccc(Cl)cn1	aSyn 5UTR act -114.4
O=C(N/N=C/c1ccccc1[N+](=O)[O-])c1ccc(CN2CCOCC2)cc1	aSyn 5UTR act -83
COC(=O)c1c(NC(=O)/C=C/C(=O)O)sc(C)c1-c1ccc(C(C)C)cc1	aSyn 5UTR act -68
O=C(Cc1cccc2ccccc12)Nc1ccc2c(c1)C(=O)NC2=O	aSyn 5UTR act -65
Cc1nc(-c2ccccc2)nc2[nH]ccc(=O)c12	aSyn 5UTR act -101
Cc1cccc(-n2c(SCC(=O)Nc3ncc(Cl)cc3Cl)nc3ccccc32)c1	none
CC(=O)Nc1ccc(N=Nc2ccc(O)cc2)cc1	aSyn 5UTR act -87
COC(=O)c1sc(NC(=O)c2ccoc2C)nc1C	aSyn 5UTR act -136.1
Cc1ccc(S(=O)(=O)c2cc3ccccc3oc2=O)cc1	aSyn 5UTR act -111
CC(=O)Nc1ccc(/C=C/c2noc(-c3ccccc3O)n2)cc1	aSyn 5UTR act -163
Cc1ccccc1OCc1occc1C(=O)Nc1cccc(-n2cnnn2)c1	aSyn 5UTR act -91.5
CCN(CC)c1ccc(C(=O)n2cnc3ccccc32)cc1	aSyn 5UTR act -127.9
Cc1ccc(NC(=O)CCCc2ccccc2)nc1	aSyn 5UTR act -100
O=C(c1cc(-c2ccc(Cl)cc2)on1)N1CCCCCC1	aSyn 5UTR act -148
CC(=O)Nc1ccc(-c2cc3ccccc3o2)cc1	aSyn 5UTR act -147.4
Cc1ccc(C2=[N+]([O-])C3(CCCCC3=O)N(O)C2(C)C)cc1 (stereo not drawn)	none
CCOC(=O)c1ccc(NC(=S)N2CCC(O)CC2)cc1	aSyn 5UTR act -81
COc1cc(NC(C)=O)ccc1NC(=O)c1cc2ccccc2o1	aSyn 5UTR act -83
Cc1ccc(-c2nn(-c3ccccc3)cc2C=C2C(=O)CC(C)(C)CC2=O)cc1	aSyn 5UTR act -94
COc1ccc(NC(=O)c2cc(-c3cc(C)ccc3O)n[nH]2)cc1Cl	aSyn 5UTR act -72
Cc1sc2c(c1C)CN(Cc1ccncc1)CN2C(=O)c1ccco1	aSyn 5UTR act -93
COc1cccc(-c2nc3ccc([N+](=O)[O-])cc3o2)c1	aSyn 5UTR act -120
O=C(Nc1ccc(Cl)c(Cl)c1)c1ccc(Cl)c(Cl)c1	aSyn 5UTR act -101.7
Cc1ccc(Nc2nc(NCc3ccco3)c3ccccc3n2)cc1	aSyn 5UTR act -138.9
Cc1ccc2c(C)c(C(=O)N(C)C(C)c3ccon3)oc2c1C (stereo not drawn)	aSyn 5UTR act -149
O=C(NN=C1CCCCCC1)c1ccc(Br)o1	aSyn 5UTR act -81.8
O=C(/C=C/c1ccccc1)c1c[nH]c2ccccc12	aSyn 5UTR act -98
COc1ccc(-c2cc(O)cc(O)c2)cc1	aSyn 5UTR act -143.1
COc1ccccc1NC(=O)C(=O)c1cn(CC(=O)N2CCOCC2)c2ccccc12	aSyn 5UTR act -118.5
CSc1nc(N(C)NC(=O)c2ccc(Cl)cc2)c2ccccc2n1	none
CN(C)CCCN(C(=O)c1ccco1)c1nc2cc3c(cc2s1)OCO3	aSyn 5UTR act -185
